Test results published in PubChem BioAssay AID1851 (National Center for Advancing Translational Sciences (NCATS), 2009).
Values joined by “and” are separate entries in the source; they are usually repeats but may differ in a detail not shown here. Equal entries are not always repeated. Among all 16,000 compounds or so, about 5,800 (36%) were called active. Another 23% or so got no clear call; they are omitted. The call rests on the fitted dose curve; in most records, active means well fitted curve in the direction sought with a large enough effect; inconclusive means small, poorly fitted or top-dose-only effect, or effect the other way; inactive means no such curve, though single readings can be large or run the other way. The list shows a part of the results.

biological target: Cytochrome P450 2C19 (Homo sapiens) (UniProt P33261); test: Cytochrome panel assay with activity outcomes; conditions: recombinant CYP, pro-luciferin dealkylation, luminescence, p450-cyp2c19; series mostly up to 57.1 µM
On the % scale 0 is the no-effect control and ±100 the full control effect.

Chain of Cytochrome P450 2C19 (Homo sapiens) (P33261 whole entry, looked up): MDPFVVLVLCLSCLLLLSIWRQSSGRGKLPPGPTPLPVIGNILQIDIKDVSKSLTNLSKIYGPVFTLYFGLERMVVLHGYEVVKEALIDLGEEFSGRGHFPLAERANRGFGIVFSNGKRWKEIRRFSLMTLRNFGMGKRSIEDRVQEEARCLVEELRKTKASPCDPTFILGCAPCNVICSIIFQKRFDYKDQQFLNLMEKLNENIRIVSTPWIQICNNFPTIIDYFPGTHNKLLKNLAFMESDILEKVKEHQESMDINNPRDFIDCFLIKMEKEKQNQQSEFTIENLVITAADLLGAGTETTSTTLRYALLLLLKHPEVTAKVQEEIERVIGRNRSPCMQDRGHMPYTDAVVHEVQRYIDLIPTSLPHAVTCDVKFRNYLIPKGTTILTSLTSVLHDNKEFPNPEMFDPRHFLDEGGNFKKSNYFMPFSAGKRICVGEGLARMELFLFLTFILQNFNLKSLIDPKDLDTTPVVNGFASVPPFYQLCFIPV

AC50, active:
c1csc(CNc2nc(-c3ccc4c(c3)OCO4)nc3ccccc23)c1 3.16 µM
CCn1c(SCC(=O)NC2CCCc3ccccc32)nnc1-c1cccs1 (stereo not given) 7.94 µM
CCCOc1ccc(Cn2c(C)nc([N+](=O)[O-])c2SCC(O)COC)cc1[N+](=O)[O-] (stereo not given) 2.82 µM
O=C(COC(=O)c1ccccc1Nc1cccc(C(F)(F)F)c1)NCc1ccco1 2 µM
O=C(Cc1csc(Nc2nc(=S)[nH]c3ccccc23)n1)NCc1cccc(Cl)c1 0.794 µM
O=C(c1ccc(Cl)cc1)N1CCCC(c2ccccc2)=N1 4.47 µM
c1ccc(Oc2cc(-c3ccccc3)ncn2)cc1 2.51 µM
CC(CCc1ccccc1)NC(=O)/C=C/c1ccccc1 (stereo not given) 8.91 µM
Cc1cc(O)c(/C=N/Nc2cccc(Cl)c2)c(=O)o1 3.16 µM
COC(=O)c1cc(C(=O)c2ccc(Cl)cc2Cl)cn1C 5.62 µM
CNc1nc(-c2ccccc2C)nc2ccccc12 10 µM
CCCc1cc2c(cc1NC(=O)c1ccccc1C)OCO2 0.178 µM
Cc1nc(SC(C(=O)c2ccccc2)c2ccccc2)n[nH]1 (stereo not given) 2.51 µM
COc1ccc(CNC(=O)C2CC(c3cccc([N+](=O)[O-])c3)=NO2)cc1 (stereo not given) 10 µM
COC(=O)C1=C(C)N=C2SC(C)C(=O)N2C1/C=C/c1ccccc1 (stereo not given) 5.01 µM
COc1cccc(-c2cc(NCc3ccc(OC)cc3OC)ncn2)c1 5.01 µM
COc1cccc(-c2cc(C(F)(F)F)nc(N3CCN(c4ccccc4)CC3)n2)c1 8.91 µM
O=C1C2C3c4ccccc4C(c4ccccc43)C2C(=O)N1c1nc(-c2ccccc2)cs1 (stereo not given) 1.78 µM
O=C(N/N=C\c1cn(-c2ccccc2)nc1-c1ccccc1)c1ccc2c(c1)OCO2 3.16 µM
Cc1ccc(S(=O)(=O)N(CC(=O)N/N=C/c2ccc(F)cc2)c2cccc3cccnc23)cc1 1.12 µM
O=C(c1cccc(F)c1)N1CCC2(CCCN(c3ncccn3)C2)CC1 6.31 µM
COc1ccc(N(CC(=O)Nc2cccc(C)c2)S(=O)(=O)c2c(C)n[nH]c2C)cc1 0.794 µM
O=C(CSc1nc(-c2ccccc2)cs1)N1CCc2ccccc21 2 µM
CN(C)S(=O)(=O)Oc1cccc(C(=O)Nc2ccc(Cl)c(Cl)c2)c1 3.98 µM
Cc1ccccc1-c1nc(N(C)C)c2ccccc2n1 20 µM
COCOc1cc(OC)ccc1C(=O)/C=C\c1ccc2c(c1)OCO2 0.1 µM
O=c1c2ccc(Cl)cc2nc(-c2cccc(C(F)(F)F)c2)n1O 14.1 µM
O/N=C/c1cc(Cl)ccc1OCc1cccc2ccccc12 1.58 µM
CC(C)N=c1scc(-c2ccco2)n1/N=C/c1ccc(O)c(O)c1 7.94 µM
CC1=CC(C)(C)NC(=S)N1c1cccc(C)c1 3.98 µM
COc1ccc(CNc2ncncc2-c2ccccc2C)c(OC)c1 1.58 µM
O=C(NNC(=O)c1cc(-c2ccc(Cl)c(Cl)c2)nc2ccccc12)Nc1ccccc1 4.47 µM
CO/N=C/c1ccc(N2CCN(C(=O)c3ccc(Cl)cc3Cl)CC2)c([N+](=O)[O-])c1 5.01 µM
FC(F)(F)c1ccccc1-c1cncnc1NCc1cccs1 20 µM
Cc1cccc(OCCCCCn2ccnc2)c1 0.0398 µM
O=C(CCc1ccccc1)NCc1cccnc1 25.1 µM
Cc1ccc(-c2n[nH]c(=S)n2/N=C/c2cccn2C)cc1 14.1 µM
Cc1cc(C)c(C)c(S(=O)(=O)ON2C(=O)c3ccccc3C2=O)c1C 3.16 µM
COc1ccccc1CCn1c(=O)c(-c2cn(C)c3ccccc23)nc2cncnc21 0.316 µM
COc1ccc(S(=O)(=O)N2CCCCCC2)cc1N(C)S(=O)(=O)c1ccc(Cl)cc1 5.01 µM
O=C(NCc1cn(-c2ccccc2)nc1-c1ccccc1)c1cc([N+](=O)[O-])cc([N+](=O)[O-])c1 1.78 µM
COc1cccc(Cn2c(=O)c(CCc3ccccc3)nc3cnc(N(C)C)nc32)c1 0.794 µM
CN1CCN(c2cc(-c3ccccc3C(F)(F)F)ncn2)CC1 10 µM
Cn1c(Sc2ccc(-c3cccnc3)n2C)ccc1-c1cccnc1 1 µM

AC50, inactive:
COc1ccccc1N1CCN(CCN2C(=O)c3ccccc3C(C)(C)C2=O)CC1
CSc1nc(N)c2ncn([C@@H]3O[C@@H](COP(=O)(O)OP(=O)(O)O)[C@@H](O)[C@H]3O)c2n1
NC(=O)C1=CN([C@@H]2O[C@@H](COP(=O)(O)OP(=O)(O)OC[C@@H]3O[C@H](n4cnc5c(N)ncnc54)[C@@H](OP(=O)(O)O)[C@@H]3O)[C@H](O)[C@@H]2O)C=CC1
CCOC(=O)C(=CNCC(=O)O)C(=O)OCC
NC/C=C\C(=O)O
CC(C)OC(=O)c1cccc(C(=O)Oc2ccc(Br)cc2)n1
CCNc1ncc2nc(-c3ccc(Cl)cc3)c(=O)n(C[C@H]3CCCO3)c2n1
COc1ccc(NC(=O)N2CCC3(CC2)CCN(C(=O)c2cccc(F)c2)CC3)cc1
CCCCN(C)C(=O)c1coc(=O)c2ccccc12
O=C(c1ccco1)N1CCC2(CC1)CN(C(c1ccccc1)c1ccccc1)C2
CN(C)CCCNc1c(C(=O)O)cnc2c1cnn2C
Cl/C(=C\n1cncn1)c1ccc(Cl)cc1Cl
Cn1c(=O)c(-c2cccc(Cl)c2)nc2cncnc21
COc1ccc(Oc2ncc3nc(-c4cccc(C#N)c4)c(=O)n(Cc4cccc(OC)c4)c3n2)cc1
CC(=O)NC(NC(C)=O)c1ccc(Br)cc1
CCn1c(C)nc2cc(C(=O)NNS(=O)(=O)c3ccccc3F)ccc21
Cc1cc(=O)c2ccccc2[nH]1
CN(C)c1ncc2nc(-c3cc(F)cc(F)c3)c(=O)n(CCc3ccccc3)c2n1
O=c1n(CCCN2CCN(c3cccc(Cl)c3)CC2)nc2ccccn12
CN(C)c1ccc(-c2nc(NC3CCNCC3)c3ccccc3n2)cc1
Nc1nc2c(ncn2COC(CO)CO)c(=O)[nH]1
O=C1c2cccc3c(Cl)ccc(c23)C(=O)N1O
CC(=O)OCC(=O)[C@@]1(O)[C@H](C)C[C@@H]2[C@H]3CCC4=CC(=O)C=C[C@]4(C)[C@]3(F)[C@@H](O)C[C@@]21C
OC[C@H]1NC[C@H](O)[C@@H](O)[C@H]1O
CNc1cc(OC)c(C(=O)N[C@@H]2CCN(Cc3ccccc3)[C@H]2C)cc1Cl
Cc1ccc(CS(=O)(=O)CCC(=O)NCc2ccccn2)cc1
COc1cc(OC)cc(C(=O)Nn2cc(C(=O)N3CCN(C)CC3)c3ccccc3c2=O)c1
CC1(C)CCC=[N+]1[O-]
COc1ccc(Oc2ncc3nc(-c4cccs4)c(=O)n(C)c3n2)cc1
NC(=O)CNC(=O)[C@@H]1CC2(CC(c3cccc([N+](=O)[O-])c3)=NO2)CN1C(=O)c1ccccc1 (stereo not given in full)
COc1ccc(Oc2ncc3nc(C)c(=O)n(C)c3n2)cc1
c1cncc(-c2ccc3ncnc(NCCN4CCOCC4)c3c2)c1
COc1ccc(/C=N/NC(=O)C2CCN(c3ncc(C(F)(F)F)cc3Cl)CC2)cc1

activity, negative = inhibition, inactive:
C[C@@H](N)[C@@H](C)Cc1ccccc1 -14.2% [at 11.4 µM]
CCN1CCN(C(=O)N[C@H](C(=O)N[C@@H]2C(=O)N3[C@@H]2SC(C)(C)[C@@H]3C(=O)O)c2ccccc2)C(=O)C1=O 34.8% [at 25.6 µM]
N#C[C@H]1CN[C@H](N)N[C@@H]1N 14.3% [at 11.4 µM]
CO[C@H]1COC(=O)[C@H]2CCCN2C(=O)[C@@H](C)COC(=O)C/C=C\[C@@H]1C 43.2% [at 11.4 µM]
CC1=NN(c2ccccc2)C(=O)[C@@H]1N=Nc1ccc(S(N)(=O)=O)cc1 20.1% [at 11.4 µM]
N[C@@](CC(=O)O)(Cc1ccccc1)C(=O)O 22.4% [at 11.4 µM]
CC1(CC(=O)O)O[C@H]2CCCCC[C@H]2O1 (stereo partly drawn) (tested in a mixture with another compound) 1.88% [at 11.4 µM]
C/C(CCN1CCCCc2nc(C)c(C)cc21)=N\O[C@@H](C)c1cc(-c2c(C)cc(C)cc2C)no1 -41.4% [at 11.4 µM]
CC(=O)OC[C@@H]1O[C@@H](O/N=C2/C[C@@H](O)[C@@H](O)[C@@H]3[C@@H]4C(=O)N([C@@H](C)c5ccccc5)C(=O)[C@H]4CC[C@H]23)[C@H](OC(C)=O)[C@H](OC(C)=O)[C@@H]1OC(C)=O -3.3% [at 11.4 µM]
Cc1c(O)c(=O)n(-c2ccccc2)n1C -3.86% [at 25.6 µM]
CCCNC(=O)OC[C@@H]1O[C@H](CCO/N=C(\C)CCN2CCc3nc(CC)c(CC)cc3C2)C=C[C@@H]1Oc1ccc(OC)cc1 -24.5% [at 11.4 µM]
O=C(O)C1=C/C(=C(/c2ccccc2)c2cc(C(=O)O)c(O)c3ccccc23)c2ccccc2C1=O 29% [at 11.4 µM] and -20.5% [at 11.4 µM]
C[C@@H]1CCCC(CC(=O)O)(CC(=O)O)C1 9.85% [at 11.4 µM]
N=C(N)SCc1ccc(Cl)cc1Cl (tested in a mixture with another compound) -2.42% [at 11.4 µM]
C=CC[C@@H]1C=C[C@H](O/N=C\[C@@H](C)[C@H](OCc2ccccc2)C(C)C)[C@H](CO)O1 -27.4% [at 11.4 µM]
c1cc(CNCCN2CCNCC2)ccn1 -34.1% [at 11.4 µM]
CCN(CC)CC[n+]1ccc2c(C)c3[nH]c4ccccc4c3c(C)c2c1 2.93% [at 11.4 µM]
O=C(O)c1cc(-c2ccc(-c3ccc(-c4cc(C(=O)O)c5cc(Cl)ccc5n4)cc3)cc2)nc2ccc(Cl)cc12 -23.2% [at 11.4 µM]
